Consider 16 molecules from PubChem BioAssay (NCATS).

Calls of active or inactive are those of the source.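 How the source made its calls: active means compounds whose dose series gives a full or clear partial fitted curve of increased nuclear translocation; inconclusive means weak partial curve or effect only at the top dose; inactive means no dose-dependent translocation response.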 Some results are limits rather than exact numbers.
Potency means the concentration at half of the fitted maximal effect.

Glucocorticoid receptor (Homo sapiens), sequence (P04150 whole entry, looked up): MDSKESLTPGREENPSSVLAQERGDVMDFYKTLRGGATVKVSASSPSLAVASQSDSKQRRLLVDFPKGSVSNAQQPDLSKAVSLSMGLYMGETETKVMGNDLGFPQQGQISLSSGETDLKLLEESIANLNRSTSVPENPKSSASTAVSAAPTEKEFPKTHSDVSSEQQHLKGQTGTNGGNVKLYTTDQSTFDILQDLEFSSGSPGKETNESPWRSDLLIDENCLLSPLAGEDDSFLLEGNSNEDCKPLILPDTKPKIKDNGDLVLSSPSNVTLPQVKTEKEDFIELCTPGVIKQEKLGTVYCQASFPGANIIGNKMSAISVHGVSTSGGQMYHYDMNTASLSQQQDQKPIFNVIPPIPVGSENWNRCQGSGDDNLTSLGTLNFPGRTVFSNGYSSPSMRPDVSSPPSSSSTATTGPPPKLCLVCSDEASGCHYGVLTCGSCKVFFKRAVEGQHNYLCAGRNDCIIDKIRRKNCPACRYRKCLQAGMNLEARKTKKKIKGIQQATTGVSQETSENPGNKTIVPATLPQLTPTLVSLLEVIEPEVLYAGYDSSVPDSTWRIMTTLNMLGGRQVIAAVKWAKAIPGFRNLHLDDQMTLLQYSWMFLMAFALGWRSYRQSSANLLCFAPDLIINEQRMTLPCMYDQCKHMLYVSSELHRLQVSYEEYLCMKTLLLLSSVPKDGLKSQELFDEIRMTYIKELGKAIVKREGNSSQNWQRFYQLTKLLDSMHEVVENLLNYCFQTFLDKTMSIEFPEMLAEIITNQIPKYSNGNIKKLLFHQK

This assay has as its target Glucocorticoid receptor (Homo sapiens) (UniProt P04150). Description: GR-GFP Redistribution (AID 450). The conditions noted are these: U2OS GR-GFP nuclear translocation, laser cytometry, 2 h; series mostly up to 20.6 µM.
For the molecule `O=CN1CCN(C(=O)CN2C(=O)c3ccccc3C2=O)CC1`, the Potency was > 20.6 µM (inactive).

For `O=CNC(=O)c1ccccc1C(=O)O`, the Potency was > 20.6 µM (inactive).

As to `CS(=O)(=O)CCC(C(=O)n1nnc2ccccc21)N1C(=O)c2ccccc2C1=O` (stereo unspecified), the Potency was > 20.6 µM (inactive).

Consider `CCOc1nc(-c2ccncc2)nc2ccccc12`, for which the Potency is > 20.6 µM (inactive).

For `Cc1ccc(C2C(C(=O)c3cc4ccccc4o3)=C(O)C(=O)N2CCN(C)C)o1` (stereo unspecified), the Potency was > 20.6 µM (inactive).

For `Cn1c(=O)c2c(nc(NCc3ccco3)n2Cc2ccccc2Cl)n(C)c1=O`, the Potency is > 20.6 µM (inactive).

`N#C/C(C(=O)NCc1ccco1)=C1/SC(Cc2ccc(F)cc2)C(=O)N1c1ccccc1` (stereo unspecified): the Potency was > 20.6 µM (inactive).

Regarding `CCOc1ccc2c(c1)n([O-])c1c([n+]2=O)CCCC1`, the Potency is > 20.6 µM (inactive).

Turning to `COc1cc(C2C(C(=O)c3cccs3)=C(O)C(=O)N2c2cc(C)on2)ccc1O` (stereo unspecified), the Potency was > 20.6 µM (inactive).

For the molecule `CN1CCN(CCCCOc2ccc(F)cc2)CC1`, the Potency is > 20.6 µM (inactive).

Consider `CCOC(=O)CSC1=C(C#N)C(c2ccc3c(c2)OCO3)CC(=O)N1` (stereo unspecified), for which the Potency is > 20.6 µM (inactive).

With `CCn1c(SCC(=O)O)nc2sc3c(c2c1=O)CCC3`, the Potency is > 20.6 µM (inactive).

Take `Cc1cc(=O)oc(C)c1C(=O)NCCNC(=O)c1c(C)cc(=O)oc1C`: the Potency was > 20.6 µM (inactive).

`CCCOc1cccc(-c2nnc(N)s2)c1`: the Potency is > 20.6 µM (inactive).

Turning to `c1ccc(C2=Nn3c(nnc3-c3ccccn3)SC2)cc1`, the Potency is > 20.6 µM (inactive).

With `COc1cc(-c2nn3c(-c4ccco4)nnc3s2)cc(OC)c1OC`, the Potency was > 20.6 µM (inactive).
